Several values for one entry are separate records, joined by “and”; a condition that tells them apart may be missing. Equal entries are not always repeated. About 79,000 compounds went through this panel and 15% of them were active in at least one assay; those are over-represented in the sample as a whole. The source holds several records for some structures; these can differ, active in one and inactive in another. Activity calls are given as the source filed them. Cut-off read from the data, not from the text of the source: active = growth inhibition above about 70%; inactive = the rest.
Experiments:
[1] = NCI Yeast Anticancer Drug Screen. Data for the rad52 strain (AID 147);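 note: 0% = growth of vehicle-treated control cultures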; conditions: S. cerevisiae rad52 mutant growth inhibition, stronger effect = higher value
Procedure, shortened: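 Compounds are applied to a genetically defined yeast strain lacking normal DNA damage repair, and inhibition of growth is expressed relative to cultures given vehicle only.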

[2] = NCI Yeast Anticancer Drug Screen. Data for the wt1 strain (AID 149);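 note: 0% = growth of vehicle-treated wt1 cultures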; conditions: S. cerevisiae wt1 strain (SPY 50644) growth inhibition, stronger effect = higher value
Procedure, shortened: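 wt1 strain grown with compound or vehicle; inhibition taken from the growth difference.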

[3] = NCI Yeast Anticancer Drug Screen. Data for the rad50EPP+ strain (AID 151);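 note: 0% = growth of vehicle-treated control cultures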; conditions: S. cerevisiae rad50 mutant strain, stronger effect = higher value
Procedure, shortened: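 Compounds were applied to the rad50EPP+ yeast strain, which bears a defined DNA repair alteration, and growth inhibition was determined relative to vehicle-treated cultures.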

[4] = NCI Yeast Anticancer Drug Screen. Data for the mgt1 strain (AID 153); conditions: S. cerevisiae mgt1 mutant growth inhibition, stronger effect = higher value
Procedure, shortened: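 Strain: mgt1 yeast, one of a set carrying defined DNA damage repair or cell cycle control alterations. Compound-treated growth compared with vehicle.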

[5] = NCI Yeast Anticancer Drug Screen. Data for the rad50 strain (AID 155);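 note: 0% = growth of vehicle-only cultures of the same strain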; conditions: S. cerevisiae rad50 strain growth inhibition, stronger effect = higher value
Procedure, shortened: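 DNA repair mutant yeast, compound exposure, growth read-out; inhibition is taken relative to vehicle.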

[6] = NCI Yeast Anticancer Drug Screen. Data for the mec2-1 strain (AID 157); conditions: S. cerevisiae mec2-1 strain, stronger effect = higher value
Procedure, shortened: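 Strain: mec2-1 (DNA repair/cell cycle alteration). Compound exposure, then growth measured; inhibition expressed relative to vehicle.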

[7] = NCI Yeast Anticancer Drug Screen. Data for the rad14 strain (AID 159);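 note: 0% = growth of vehicle-treated control cultures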; conditions: S. cerevisiae rad14 strain growth inhibition, stronger effect = higher value
Procedure, shortened: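 DNA repair-defective yeast, compound-exposed; % growth inhibition derived by comparison with vehicle-treated controls.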

[8] = NCI Yeast Anticancer Drug Screen. Data for the sgs1 mgt1 strain (AID 161);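 note: 0% = growth of cultures given vehicle only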; conditions: S. cerevisiae sgs1 mgt1 strain, stronger effect = higher value
Procedure, shortened: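 Genetically altered yeast, compound exposure, growth inhibition relative to vehicle.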

[9] = NCI Yeast Anticancer Drug Screen. Data for the CLN2oe strain (AID 163);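 note: 0% = growth of vehicle-only control cultures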; conditions: S. cerevisiae CLN2oe strain, stronger effect = higher value
Procedure, shortened: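 Growth of a genetically modified yeast strain is measured after compound exposure and compared with cultures given vehicle alone.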

[10] = NCI Yeast Anticancer Drug Screen. Data for the cln2 rad14 strain (AID 165);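 note: 0% = growth equal to vehicle treated cultures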; conditions: S. cerevisiae cln2 rad14 strain, stronger effect = higher value
Procedure, shortened: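 Compounds are applied to the cln2 rad14 yeast strain, and growth is then compared with that of vehicle-treated cultures to give inhibition.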

[11] = NCI Yeast Anticancer Drug Screen. Data for the bub3 strain (AID 167); conditions: S. cerevisiae bub3 mutant strain, stronger effect = higher value
Procedure, shortened: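 In this screen, a yeast mutant lacking normal mitotic checkpoint function is challenged with compound. Relative growth versus vehicle gives the inhibition value.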

[12] = NCI Yeast Anticancer Drug Screen. Data for the wt2 strain (AID 169);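 note: 0% = growth of vehicle-treated yeast cultures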; conditions: S. cerevisiae wt2 strain growth inhibition, stronger effect = higher value
Procedure, shortened: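 This strain belongs to a panel of yeast strains with defined genetic alterations in DNA damage repair or cell cycle control. Compounds are applied, and growth inhibition is measured against vehicle-treated cultures.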

[13] = NCI Yeast Anticancer Drug Screen. Data for the mlh1 strain (AID 171);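 note: 0% = growth of vehicle-treated control cultures of the same strain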; conditions: S. cerevisiae mlh1 strain growth inhibition, stronger effect = higher value
Procedure, shortened: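 Growth of the mutant yeast strain after compound exposure, expressed as inhibition relative to vehicle-only controls.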

[14] = NCI Yeast Anticancer Drug Screen. Data for the sgs1 strain (AID 173);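 note: 0% = growth of vehicle-only control cultures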; conditions: S. cerevisiae sgs1 mutant, stronger effect = higher value
Procedure, shortened: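 Growth of a yeast strain bearing a defined genetic alteration is measured after compound treatment. Inhibition is expressed relative to vehicle-only controls.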

[15] = NCI Yeast Anticancer Drug Screen. Data for the mlh1 rad18 strain (AID 175); conditions: S. cerevisiae mlh1 rad18 strain growth inhibition, stronger effect = higher value
Procedure, shortened: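 Read-out is yeast growth inhibition, calculated against vehicle-only controls. The compound was applied to a strain engineered with DNA damage repair alterations.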

[16] = NCI Yeast Anticancer Drug Screen. Data for the rad18 strain (AID 177); conditions: S. cerevisiae rad18 mutant growth inhibition, stronger effect = higher value
Procedure, shortened: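 Growth of the mutant yeast strain after compound exposure, normalised to vehicle-only cultures.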

[17] = at 5.0 µM (retest, dose inferred, filed as 0.5)
[18] = at 50.0 µM (retest, dose inferred, filed as 5.0)

Measured: growth inhibition

O=C(O)c1ccc(N2C(=O)C=CC2=O)cc1
active: [1]; at 100.0 µM 74% | [5]; at 100.0 µM 80% | [16]; at 100.0 µM 72%
30% (inactive) and 72.7% (active): [5]; at 50.0 µM
inactive: [1]; at 1.2 µM 1% | [1]; at 3.7 µM 7% | [1]; at 11.0 µM 8% | [1]; at 33.0 µM 27% | [2]; at 1.2 µM -3% | [2]; at 3.7 µM -2% | [2]; at 11.0 µM 1% | [2]; at 33.0 µM 10% | [2]; at 100.0 µM 53% | [3]; at 1.2 µM 2% | [3]; at 3.7 µM 5% | [3]; at 11.0 µM 8% | [3]; at 33.0 µM 22% | [3]; at 100.0 µM 40% | [4]; at 1.2 µM 1% | [4]; at 3.7 µM 1% | [4]; at 11.0 µM 3% | [4]; at 33.0 µM 18% | [4]; at 100.0 µM 62% | [5]; at 1.2 µM 3% | [5]; at 3.7 µM 11% | [5]; [17] -8% and 7% | [5]; at 11.0 µM 14% | [5]; at 33.0 µM 33% | [5]; [18] 44% and 25% | [6]; at 1.2 µM -7% | [6]; at 3.7 µM -4% | [6]; [17] 5% and 7% | [6]; at 11.0 µM 0% | [6]; at 33.0 µM 21% | [6]; [18] 15% and 24% | [6]; at 50.0 µM 17.6% and 32.5% | [6]; at 100.0 µM 56% | [7]; at 1.2 µM -3% | [7]; at 3.7 µM -6% | [7]; at 11.0 µM 3% | [7]; at 33.0 µM 12% | [7]; at 100.0 µM 38% | [8]; [17] 9% and 8% | [8]; [18] 56% and 22% | [8]; at 50.0 µM 11.9% and 59.4% | [9]; at 1.2 µM 1% | [9]; at 3.7 µM 4% | [9]; at 11.0 µM 6% | [9]; at 33.0 µM 18% | [9]; at 100.0 µM 39% | [10]; [17] -35% and 5% | [10]; [18] -2% and 6% | [10]; at 50.0 µM 43.3% and 26.8% | [11]; at 1.2 µM -7% | [11]; at 3.7 µM -23% | [11]; [17] -13% and -1% | [11]; at 11.0 µM -3% | [11]; at 33.0 µM 4% | [11]; [18] 10% and -10% | [11]; at 50.0 µM -2.9% and -0.2% | [11]; at 100.0 µM 39% | [12]; at 1.2 µM -2% | [12]; at 3.7 µM -1% | [12]; at 11.0 µM 5% | [12]; at 33.0 µM 22% | [12]; at 100.0 µM 68% | [13]; at 1.2 µM -2% | [13]; at 3.7 µM 5% | [13]; at 11.0 µM 10% | [13]; at 33.0 µM 25% | [13]; at 100.0 µM 61% | [14]; at 1.2 µM 0% | [14]; at 3.7 µM 4% | [14]; at 11.0 µM 14% | [14]; at 33.0 µM 31% | [14]; at 100.0 µM 67% | [15]; [17] -6% and 4% | [15]; [18] 41% and 20% | [15]; at 50.0 µM 20.1% and 27.3% | [16]; at 1.2 µM 1% | [16]; at 3.7 µM 3% | [16]; at 11.0 µM 4% | [16]; at 33.0 µM 22%

Oc1ccc(O)c(Cc2ccccc2)c1
inactive: [1]; at 1.2 µM 21% | [1]; at 3.7 µM 48% | [2]; at 1.2 µM 6% | [2]; at 3.7 µM 14% | [2]; at 11.0 µM 29% | [2]; at 33.0 µM 50% | [3]; at 1.2 µM 56% | [4]; at 1.2 µM 4% | [4]; at 3.7 µM 13% | [4]; at 11.0 µM 37% | [5]; at 1.2 µM 37% | [6]; at 1.2 µM 6% | [6]; at 3.7 µM 30%
active: [1]; at 11.0 µM 89% | [1]; at 33.0 µM 97% | [1]; at 100.0 µM 99% | [2]; at 100.0 µM 93% | [3]; at 3.7 µM 88% | [3]; at 11.0 µM 95% | [3]; at 33.0 µM 98% | [3]; at 100.0 µM 99% | [4]; at 33.0 µM 78% | [4]; at 100.0 µM 99% | [5]; at 3.7 µM 87% | [5]; [17] 77% | [5]; at 11.0 µM 97% | [5]; at 33.0 µM 99% | [5]; [18] 97% | [5]; at 50.0 µM 79.3% | [5]; at 100.0 µM 99%

Source: PubChem BioAssay (NCI)
